# Screening data: PubChem BioAssay, National Center for Advancing Translational Sciences (NCATS)
# IL1B secr inh = inhibitors of inflammasome signaling (IL-1 beta secretion) | THP-1 LPS/ATP IL-1B secretion, AlphaLISA, 16 h; hits give low values | activity change, % at 57.5 µM | 360,000 compounds, 4.7% hits | AID 743279; in the data active means activity change below about -50%; inconclusive means mostly about -30% to -49%
#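 Secreted IL-1B measured by AlphaLISA bead assay after 16 h compound exposure of THP-1 cells; compounds (final up to 57.5 uM) added 1 h before LPS (250 ng/mL) and ATP (1.25 mM) stimulation; lower signal means less secretion.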
# TDP1 cell CPT = growth inhibition of DT40 Tdp1-/-;hTDP1 cells with camptothecin (screen for TDP1 inhibitors); Potency, µM (highest dose often 46.2 µM), without a hit: at the highest dose activity change, negative = growth inhibition, hits mostly inhibitors; 420,000 compounds, 12% hits; AID 686979; chicken DT40 Tdp1-/-;hTDP1 cells + 20 nM CPT, ATP luminescence, 48 h; further: potency means the concentration at half of the fitted maximal effect; nearly all actives have a fitted effect of over 55% in size
#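 Cell growth measured by CellTiter-Glo luminescence after a minimum 48 h, 37 C compound exposure with 20 nM CPT in Tdp1-knockout DT40 cells stably expressing hTDP1, seeded 400/well; qHTS titration format.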
# ELG1 repair inh = inhibitors of ELG1-dependent DNA repair in HEK293T cells; HEK293T ELG1-luciferase reporter, luminescence, 16 h; DNA damage induced by 5-fluorouridine; Potency, µM (highest dose often 46.1 µM), for inactives: at the highest dose activity change, negative = inhibition, hits mostly inhibitors; 330,000 compounds, 2.3% hits; AID 504467; further: potency means the concentration at half of the fitted maximal effect; nearly all actives have a fitted effect of over 55% in size
#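 Quantitative HTS, concentration-response format. 2,000 cells/well co-treated with 5-fluorouridine and compound, 16 hr in 5% CO2 at 37 °C; ONE-Glo luminescence read after 30 min.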
# HT1080 IDH1KD tx = kills HT-1080 cells with IDH1 knockdown; Potency, µM (top dose mostly 46.1 µM), without a hit: at the highest dose activity, negative = toxicity, actives largely listed as cytotoxic; HT-1080 IDH1 knockdown viability, ATP luminescence, 48 h; 360,000 compounds, 2% hits;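 further: potency means the concentration at half of the fitted maximal effect; 0% = DMSO wells and -100% = cell-free medium wells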
#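 Cytotoxicity counter-line: IDH1KD HT-1080, 48 h, CellTiter-Glo. Curves classed by r2, magnitude and activity.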
# TDP1 cell noCPT = qHTS for Inhibitors of human tyrosyl-DNA phosphodiesterase 1 (TDP1): qHTS in cells in absence of CPT. Potency, µM (titrated, usually from 46.2 µM), inactives show at the top dose activity change, negative = growth inhibition, hits mostly inhibitors. DT40 Tdp1-/- hTDP1 cells, no CPT, ATP luminescence, 48 h. 420,000 compounds, 15% hits; further: potency means the concentration at half of the fitted maximal effect; nearly all actives have a fitted effect of over 55% in size
#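 Luminescent ATP content (CellTiter-Glo) served as the growth readout. Knockout chicken DT40 cells expressing human TDP1 were exposed to compounds without camptothecin for a minimum 48 hr at 37 °C.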
# HT1080NT lethal = kills 2HG-producing HT-1080-NT fibrosarcoma cells. HT-1080-NT fibrosarcoma viability, CellTiter-Glo ATP luminescence, 48 h. Potency, µM (titrated, usually from 46.1 µM), inactives show at the highest dose activity, negative = less viability, most hits filed as cytotoxic. 360,000 compounds, 1.6% hits. AID 686970;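 further: NT is the 2HG producing partner of a matched IDH1 knockdown line; potency means the concentration at half of the fitted maximal effect; 0% = DMSO-treated cells and -100% = media-only wells without cells; nearly all actives have a fitted effect of over 55% in size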
#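 HT-1080-NT fibrosarcoma cells (2HG-overproducing), 750 cells/well in RPMI with 5% FBS, dosed after 2 h and incubated 48 h at 37C. CellTiter-Glo luminescence normalized to DMSO and no-cell wells; concentration-response curves fitted and classed.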
# Active calls of the source: *; ? = inconclusive; / = no result given; [ ] = another dose, or the depositor's remark. Sampled rows, rich in hits. Any-hit rate of the full collection: about 19%. Unless noted, the call rests on the fitted dose curve; in most records, active means well fitted curve in the direction sought with a large enough effect; inconclusive means small, poorly fitted or top-dose-only effect, or another doubt; inactive means no such curve, though single readings can be large; an effect the other way counts as inactive or inconclusive. Unless noted, on the % scale 0 is the no-effect control and ±100 the full control effect.
SMILES,IL1B secr inh,TDP1 cell CPT,ELG1 repair inh,HT1080 IDH1KD tx,TDP1 cell noCPT,HT1080NT lethal
O=C(c1ccc([N+](=O)[O-])o1)N1CCN(Cc2ccccc2)CC1,-3.8,14.6µM*,0.0%,-14.3%,25.9µM*,-10.0%
Cc1cc(C)cc(NC(=O)CN2C(=O)NC(Cc3c[nH]c4ccccc34)C2=O)c1 (stereo unspecified),-18.7,?,-1.7%,-4.9%,?,-5.3%
CC(C)(C)c1cc(NC(=O)C2(C)CCN2C(=O)C2(c3ccccc3)CCCC2)no1 (stereo unspecified),13.3,14.6µM*,/,28.9%,14.6µM*,23.8%
NC(Cc1ccccc1)C(=O)O (stereo unspecified),/,-1.7%,/,/,-2.7%,/
CCCCN1C(=N)N([C@@H](CCC)CN2CCC[C@H]2CN2C(N)=NC[C@@H]2Cc2ccccc2)C[C@H]1[C@H](C)CC,-4.7,13µM*,15.1%,-8.2%,11.6µM*,4.7%
O=C(Nc1ccccc1)c1cc(-c2ccccc2Cl)no1,4.6,16.4µM*,?,13.3%,16.4µM*,17.9%
Oc1ccc(Cl)cc1/C=C/c1ccc2cccc(O)c2n1,5.6,?,-3.4%,20.6µM*,25.9µM*,?
O=C(Nc1cccc(F)c1)c1cc(S(=O)(=O)NCCC2=CCCCC2)ccc1F,-61.1*,?,?,?,?,?
CC1CCCC(NCC(O)COC(c2ccc(F)cc2)c2ccc(F)cc2)C1C (stereo unspecified),-115.4*,5.17µM*,-24.1%,20.6µM*,2.59µM*,16.4µM*
CCN1C(=O)[C@H]2[C@H]3CN=C(SCc4ccc(C)cc4)N3[C@@](Cc3ccccc3)(C(=O)OC)[C@H]2C1=O,-13.2,?,-11.1%,-1.8%,?,-12.5%
Oc1ccccc1N1CCN(Cc2ncc(-c3ccccc3)o2)CC1,-52.8*,6.1%,0.2%,-14.1%,-10.0%,-20.1%
COc1cc(C(=O)OCc2cccc(OC)c2OC)ccc1OCC(=O)N1CCOCC1,-16.0,-27.5%,?,6.0%,3.3%,8.8%[9.24 µM]
O=C(Cc1ccc(OCCC2CCCCC2)cc1)NO,/,7.08µM*,/,/,10µM*,/
Cc1c(N(C)C)nc2ccccc2c1N,-7.5,-12.6%,-2.3%,-28.7%,-24.6%,-6.2%
COc1ccc(NC(=O)CC(c2ccco2)C(C)C)cc1 (stereo unspecified),7.5,-10.2%,17.5%,10.0%,?,16.5%
COc1ccc(N/N=C/c2c(C(=O)O)ccc3ccccc23)cc1,173.0,2.59µM*,?,?,3.26µM*,?
O=C(NCc1cccc(F)c1)C1CCN(c2nn3cc(-c4ccc(F)cc4)nc3s2)CC1,/,-26.3%,/,/,?,/
Cc1c(Cl)c([N+](=O)[O-])nn1CC(=O)N1CCN(Cc2ccccc2)CC1,-1.3,-16.3%,-2.0%,13.3%,-10.7%,27.7%
NS(=O)(=O)c1ccc(CCNCc2cc(Br)ccc2OCc2ccccc2F)cc1,/,5.8µM*,?,23.1µM*,4.11µM*,?
CCOc1ccc(-n2cc(-c3ccccc3)c3c(Nc4cccc(F)c4)ncnc32)cc1,/,1.5%,/,/,-12.5%,/
CCCc1cc(=O)[nH]c(Nc2cc(Cl)cc(Cl)c2)n1,/,14.6µM*,/,/,16.4µM*,/
CNc1ccccc1C(C)(C)c1cc(-c2cccc([N+](=O)[O-])c2)no1,-8.0,-9.8%,1.46µM*,-21.1%,-52.1%,-9.9%
NC(=O)c1ccsc1NC(=O)CSc1nnc(NC2CC2)s1,-8.6,-4.4%,11.1%,-8.7%,-2.0%,0.0%
